These results are taken from article PMC7862700, “An all-to-all approach to the identification of sequence-specific readers for epigenetic DNA modifications on cytosine”.

What all share (experiment): DAPPL (digital affinity profiling via proximity ligation, sequencing); 10 mM Tris-HCl pH 7.5, 50 mM NaCl, 1 mM DTT, 4% glycerol, room temperature, 30 min; GST-TFs on glutathione beads, 16-mer random dsDNA library, 0.1% formaldehyde crosslink after washing; high values mean tight binding
The target in one assay is T1, FEV (Homo sapiens, UniProt Q99581 1-238).
T1 sequence: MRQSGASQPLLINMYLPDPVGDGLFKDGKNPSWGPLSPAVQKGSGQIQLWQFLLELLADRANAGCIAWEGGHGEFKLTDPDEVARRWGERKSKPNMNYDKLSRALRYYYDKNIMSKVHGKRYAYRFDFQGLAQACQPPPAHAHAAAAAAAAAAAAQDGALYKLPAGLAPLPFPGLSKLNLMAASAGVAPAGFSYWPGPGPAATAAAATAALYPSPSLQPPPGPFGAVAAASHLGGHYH
The settings on record: protein: recombinant; tags: N-terminal GST; dsDNA, one strand shown. The method, boiled down: (§1)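 Pools were built from human transcription factors expressed in yeast as GST fusions, captured on glutathione beads and DNA-barcoded, along with a tag-only sample. Incubation with 200 nmole of a 16-mer random double-stranded DNA library lasted 30 min at room temperature in Tris/NaCl/DTT/glycerol buffer, and was followed by washing, 0.1% formaldehyde crosslinking, proximity ligation, PCR amplification and Illumina NextSeq500 sequencing. Binding signal is the quotient of each hexamer's read frequency for a factor and its frequency for the tag-only sample.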

For a further assay, the target named is ETV5 (Homo sapiens, UniProt P41161 1-510). The settings on record: protein: recombinant; tags: N-terminal GST; dsDNA, one strand shown. The method, boiled down: as §1
The next assay concerns the target HSF1 (Homo sapiens, UniProt Q00613 1-529). The settings on record: protein: recombinant; tags: N-terminal GST; chain copies: 3; dsDNA, one strand shown. A digest of the protocol:
as §1

Another assay has as its target T2, SPIC (Homo sapiens, UniProt Q8N5J4 1-248).
T2 sequence: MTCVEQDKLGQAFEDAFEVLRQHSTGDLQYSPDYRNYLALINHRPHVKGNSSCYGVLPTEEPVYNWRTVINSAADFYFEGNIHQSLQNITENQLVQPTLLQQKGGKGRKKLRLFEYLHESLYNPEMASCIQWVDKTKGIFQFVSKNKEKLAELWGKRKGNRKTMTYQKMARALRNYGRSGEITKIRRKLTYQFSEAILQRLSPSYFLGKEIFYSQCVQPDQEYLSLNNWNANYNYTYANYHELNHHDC
The settings on record: protein: recombinant; tags: N-terminal GST; dsDNA, one strand shown. The method, boiled down: as §1

A further assay addresses ELF4 (Homo sapiens, UniProt Q99607 1-663). The settings on record: protein: recombinant; tags: N-terminal GST; dsDNA, one strand shown. A digest of the protocol: as §1
Another assay concerns the target T3, ELK4 (Homo sapiens, UniProt P28324-2 1-405).
T3 sequence: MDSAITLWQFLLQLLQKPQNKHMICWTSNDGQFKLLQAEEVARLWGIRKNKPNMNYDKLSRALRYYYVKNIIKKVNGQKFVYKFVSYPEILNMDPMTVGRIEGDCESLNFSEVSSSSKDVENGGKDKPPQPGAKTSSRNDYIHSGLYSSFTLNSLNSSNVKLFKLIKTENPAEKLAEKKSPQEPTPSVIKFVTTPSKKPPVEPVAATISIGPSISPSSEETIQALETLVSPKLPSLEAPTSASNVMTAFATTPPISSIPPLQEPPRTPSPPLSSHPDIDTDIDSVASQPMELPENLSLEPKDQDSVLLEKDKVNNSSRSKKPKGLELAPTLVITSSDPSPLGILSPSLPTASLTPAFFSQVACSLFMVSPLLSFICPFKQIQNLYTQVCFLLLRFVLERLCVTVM
The settings on record: protein: recombinant; tags: N-terminal GST; dsDNA, one strand shown. The method, boiled down: as §1

A further assay addresses T4, ETV2 (Homo sapiens, UniProt O00321 1-342).
T4 sequence: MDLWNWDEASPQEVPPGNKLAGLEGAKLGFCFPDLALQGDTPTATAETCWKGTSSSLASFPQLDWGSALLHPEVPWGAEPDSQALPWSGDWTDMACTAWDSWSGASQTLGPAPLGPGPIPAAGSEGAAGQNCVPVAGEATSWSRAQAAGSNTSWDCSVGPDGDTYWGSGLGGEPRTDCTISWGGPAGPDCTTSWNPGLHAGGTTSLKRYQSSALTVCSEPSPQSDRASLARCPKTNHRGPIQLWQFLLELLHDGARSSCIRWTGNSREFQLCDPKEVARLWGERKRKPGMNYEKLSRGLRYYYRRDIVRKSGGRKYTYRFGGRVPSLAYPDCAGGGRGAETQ
The conditions noted are these: protein: recombinant; tags: N-terminal GST; dsDNA, one strand shown. The method, boiled down: as §1

For the next assay, the target named is T5, ELF3 (Homo sapiens, UniProt P78545 1-371).
T5 sequence: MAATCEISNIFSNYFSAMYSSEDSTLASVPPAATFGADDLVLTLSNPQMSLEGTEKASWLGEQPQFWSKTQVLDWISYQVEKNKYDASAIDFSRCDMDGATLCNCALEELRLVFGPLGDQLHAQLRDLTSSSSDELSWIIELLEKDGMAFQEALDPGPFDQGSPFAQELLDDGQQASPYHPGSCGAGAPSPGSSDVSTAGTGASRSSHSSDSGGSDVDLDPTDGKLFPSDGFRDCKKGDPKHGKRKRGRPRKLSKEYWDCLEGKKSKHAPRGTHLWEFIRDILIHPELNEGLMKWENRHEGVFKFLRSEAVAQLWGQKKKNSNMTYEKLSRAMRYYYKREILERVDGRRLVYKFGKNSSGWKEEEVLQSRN
The settings on record: protein: recombinant; tags: N-terminal GST; dsDNA, one strand shown. The method, boiled down: as §1

Another assay deals with CRX (Homo sapiens, UniProt O43186 1-299). The conditions noted are these: protein: recombinant; tags: N-terminal GST; dsDNA, one strand shown. A digest of the protocol:
as §1

The target of a further assay is ETV1 (Homo sapiens, UniProt P50549 1-477). The settings on record: protein: recombinant; tags: N-terminal GST; dsDNA, one strand shown. A digest of the protocol: as §1
Another assay concerns the target T6, ERF (Homo sapiens, UniProt P50548 1-548).
T6 sequence: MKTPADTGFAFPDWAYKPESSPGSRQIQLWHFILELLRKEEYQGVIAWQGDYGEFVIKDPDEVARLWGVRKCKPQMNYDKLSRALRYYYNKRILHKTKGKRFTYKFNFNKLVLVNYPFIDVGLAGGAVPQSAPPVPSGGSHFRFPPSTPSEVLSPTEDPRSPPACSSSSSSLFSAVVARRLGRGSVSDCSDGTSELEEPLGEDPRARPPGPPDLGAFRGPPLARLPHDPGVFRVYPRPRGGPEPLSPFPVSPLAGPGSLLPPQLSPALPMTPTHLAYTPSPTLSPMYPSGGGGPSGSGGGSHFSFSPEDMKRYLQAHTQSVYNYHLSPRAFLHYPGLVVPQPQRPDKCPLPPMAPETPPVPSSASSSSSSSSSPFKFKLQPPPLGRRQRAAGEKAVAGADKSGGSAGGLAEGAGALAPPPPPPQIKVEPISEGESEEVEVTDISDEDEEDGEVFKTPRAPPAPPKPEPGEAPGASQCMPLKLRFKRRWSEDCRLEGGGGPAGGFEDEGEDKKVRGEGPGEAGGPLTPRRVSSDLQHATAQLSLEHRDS
The settings on record: protein: recombinant; tags: N-terminal GST; dsDNA, one strand shown. A digest of the protocol: as §1

Another assay concerns the target T7, ETV3L (Homo sapiens, UniProt Q6ZN32 1-361).
T7 sequence: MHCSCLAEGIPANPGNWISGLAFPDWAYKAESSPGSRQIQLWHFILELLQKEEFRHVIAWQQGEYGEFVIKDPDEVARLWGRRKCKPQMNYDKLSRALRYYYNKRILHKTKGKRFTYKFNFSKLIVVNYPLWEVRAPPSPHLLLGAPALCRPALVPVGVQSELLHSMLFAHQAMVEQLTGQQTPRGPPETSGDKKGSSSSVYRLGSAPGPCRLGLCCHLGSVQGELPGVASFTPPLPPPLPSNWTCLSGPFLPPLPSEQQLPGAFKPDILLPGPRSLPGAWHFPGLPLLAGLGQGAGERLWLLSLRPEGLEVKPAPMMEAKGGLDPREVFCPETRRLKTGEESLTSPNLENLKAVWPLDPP
The settings on record: protein: recombinant; tags: N-terminal GST; dsDNA, one strand shown. A digest of the protocol: as §1

The target in the next assay is T8, ETS2 (Homo sapiens, UniProt P15036 1-469).
T8 sequence: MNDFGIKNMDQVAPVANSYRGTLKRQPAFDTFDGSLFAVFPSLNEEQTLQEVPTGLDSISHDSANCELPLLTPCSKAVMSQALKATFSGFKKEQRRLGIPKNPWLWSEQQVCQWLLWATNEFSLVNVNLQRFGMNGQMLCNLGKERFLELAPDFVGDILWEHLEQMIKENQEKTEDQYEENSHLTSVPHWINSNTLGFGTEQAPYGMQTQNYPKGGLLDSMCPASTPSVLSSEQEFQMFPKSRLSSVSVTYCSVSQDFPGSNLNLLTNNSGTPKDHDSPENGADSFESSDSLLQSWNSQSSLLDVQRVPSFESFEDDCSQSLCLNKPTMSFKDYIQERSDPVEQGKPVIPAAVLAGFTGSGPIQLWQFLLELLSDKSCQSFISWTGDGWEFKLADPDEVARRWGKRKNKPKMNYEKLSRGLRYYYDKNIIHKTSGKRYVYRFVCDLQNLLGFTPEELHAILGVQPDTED
The settings on record: protein: recombinant; tags: N-terminal GST; dsDNA, one strand shown. A digest of the protocol: as §1

A further assay deals with T9, SPDEF (Homo sapiens, UniProt O95238 1-335).
T9 sequence: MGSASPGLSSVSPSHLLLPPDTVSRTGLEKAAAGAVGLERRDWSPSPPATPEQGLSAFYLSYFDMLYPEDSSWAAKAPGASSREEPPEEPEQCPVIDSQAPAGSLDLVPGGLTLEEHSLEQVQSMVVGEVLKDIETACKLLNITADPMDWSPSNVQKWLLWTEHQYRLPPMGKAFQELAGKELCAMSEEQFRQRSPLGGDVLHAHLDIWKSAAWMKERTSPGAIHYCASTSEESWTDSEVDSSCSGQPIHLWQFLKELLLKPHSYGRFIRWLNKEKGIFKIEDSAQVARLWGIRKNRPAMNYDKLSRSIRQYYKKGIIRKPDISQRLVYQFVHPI
The settings on record: protein: recombinant; tags: N-terminal GST; dsDNA, one strand shown. The method, boiled down: as §1

For a further assay, the target named is T10, ETV7 (Homo sapiens, UniProt Q9Y603 1-341).
T10 sequence: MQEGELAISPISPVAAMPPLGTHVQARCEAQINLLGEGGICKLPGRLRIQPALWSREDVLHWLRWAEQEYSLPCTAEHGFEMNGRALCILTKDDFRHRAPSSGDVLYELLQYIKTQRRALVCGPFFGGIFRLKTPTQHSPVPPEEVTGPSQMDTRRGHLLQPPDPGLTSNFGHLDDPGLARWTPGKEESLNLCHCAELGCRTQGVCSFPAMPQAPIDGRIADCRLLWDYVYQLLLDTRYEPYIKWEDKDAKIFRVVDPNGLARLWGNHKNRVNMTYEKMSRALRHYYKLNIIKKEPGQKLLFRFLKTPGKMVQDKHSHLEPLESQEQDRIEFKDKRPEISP
The conditions noted are these: protein: recombinant; tags: N-terminal GST; dsDNA, one strand shown. A digest of the protocol:
as §1

For the next assay, the target named is T11, ELF5 (Homo sapiens, UniProt Q9UKW6-2 1-255).
T11 sequence: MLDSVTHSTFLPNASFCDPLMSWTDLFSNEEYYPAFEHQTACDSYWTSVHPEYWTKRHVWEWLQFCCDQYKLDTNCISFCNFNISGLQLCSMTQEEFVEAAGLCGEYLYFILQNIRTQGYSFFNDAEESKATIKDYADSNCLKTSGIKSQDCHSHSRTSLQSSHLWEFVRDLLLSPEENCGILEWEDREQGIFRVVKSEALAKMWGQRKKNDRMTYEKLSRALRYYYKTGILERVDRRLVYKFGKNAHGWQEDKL
The conditions noted are these: protein: recombinant; tags: N-terminal GST; dsDNA, one strand shown. The method, boiled down: as §1

For a further assay, the target named is T12, ETV3 (Homo sapiens, UniProt P41162-2 1-143).
T12 sequence: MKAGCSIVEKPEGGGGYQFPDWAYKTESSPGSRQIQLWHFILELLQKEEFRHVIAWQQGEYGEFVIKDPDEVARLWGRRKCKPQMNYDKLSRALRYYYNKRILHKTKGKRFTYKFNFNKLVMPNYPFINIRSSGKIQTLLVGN
The conditions noted are these: protein: recombinant; tags: N-terminal GST; dsDNA, one strand shown. A digest of the protocol: as §1

Another assay has as its target ETV6 (Homo sapiens, UniProt P41212 1-452). The conditions noted are these: protein: recombinant; tags: N-terminal GST; dsDNA, one strand shown. A digest of the protocol:
as §1

Sequence of ELF4 (Q99607 whole entry): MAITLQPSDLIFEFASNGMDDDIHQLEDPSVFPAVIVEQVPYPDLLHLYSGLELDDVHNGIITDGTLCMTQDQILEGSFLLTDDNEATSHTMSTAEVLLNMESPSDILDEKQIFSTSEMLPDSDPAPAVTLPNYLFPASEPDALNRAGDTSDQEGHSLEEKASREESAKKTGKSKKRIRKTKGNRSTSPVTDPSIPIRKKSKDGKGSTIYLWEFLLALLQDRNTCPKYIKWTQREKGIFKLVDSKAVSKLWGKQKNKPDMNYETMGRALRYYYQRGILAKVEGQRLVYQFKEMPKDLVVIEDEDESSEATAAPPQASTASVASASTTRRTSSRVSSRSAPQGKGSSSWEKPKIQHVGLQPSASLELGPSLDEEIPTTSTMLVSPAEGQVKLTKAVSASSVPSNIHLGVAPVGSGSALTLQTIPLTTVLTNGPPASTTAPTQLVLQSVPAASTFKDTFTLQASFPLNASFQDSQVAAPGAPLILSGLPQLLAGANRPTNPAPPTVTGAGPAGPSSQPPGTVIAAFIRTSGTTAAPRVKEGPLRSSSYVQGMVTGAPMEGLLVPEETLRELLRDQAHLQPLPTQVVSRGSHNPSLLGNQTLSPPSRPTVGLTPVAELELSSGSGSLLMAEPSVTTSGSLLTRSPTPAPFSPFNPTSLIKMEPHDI
Sequence of ETV6 (P41212 whole entry): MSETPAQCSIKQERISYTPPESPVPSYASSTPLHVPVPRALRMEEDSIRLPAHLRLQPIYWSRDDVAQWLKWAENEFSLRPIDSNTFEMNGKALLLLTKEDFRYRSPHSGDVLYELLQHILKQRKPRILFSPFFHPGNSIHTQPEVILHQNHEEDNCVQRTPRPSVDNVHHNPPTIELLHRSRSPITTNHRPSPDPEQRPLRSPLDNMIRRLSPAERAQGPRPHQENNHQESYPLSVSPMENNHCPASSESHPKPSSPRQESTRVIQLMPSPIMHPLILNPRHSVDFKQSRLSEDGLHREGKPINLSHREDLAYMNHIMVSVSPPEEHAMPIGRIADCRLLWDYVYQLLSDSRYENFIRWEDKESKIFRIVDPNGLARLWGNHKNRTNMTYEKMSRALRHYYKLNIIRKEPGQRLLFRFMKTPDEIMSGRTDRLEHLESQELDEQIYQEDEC
Sequence of CRX (O43186 whole entry): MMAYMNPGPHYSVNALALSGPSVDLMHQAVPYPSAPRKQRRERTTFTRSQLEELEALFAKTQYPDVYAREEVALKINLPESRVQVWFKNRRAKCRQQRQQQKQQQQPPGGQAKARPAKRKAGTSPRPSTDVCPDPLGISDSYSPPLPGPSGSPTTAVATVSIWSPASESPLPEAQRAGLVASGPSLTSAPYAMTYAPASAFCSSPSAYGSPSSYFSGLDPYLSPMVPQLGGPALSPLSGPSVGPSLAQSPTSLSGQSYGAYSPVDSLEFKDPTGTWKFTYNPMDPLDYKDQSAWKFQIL
Sequence of HSF1 (Q00613 whole entry): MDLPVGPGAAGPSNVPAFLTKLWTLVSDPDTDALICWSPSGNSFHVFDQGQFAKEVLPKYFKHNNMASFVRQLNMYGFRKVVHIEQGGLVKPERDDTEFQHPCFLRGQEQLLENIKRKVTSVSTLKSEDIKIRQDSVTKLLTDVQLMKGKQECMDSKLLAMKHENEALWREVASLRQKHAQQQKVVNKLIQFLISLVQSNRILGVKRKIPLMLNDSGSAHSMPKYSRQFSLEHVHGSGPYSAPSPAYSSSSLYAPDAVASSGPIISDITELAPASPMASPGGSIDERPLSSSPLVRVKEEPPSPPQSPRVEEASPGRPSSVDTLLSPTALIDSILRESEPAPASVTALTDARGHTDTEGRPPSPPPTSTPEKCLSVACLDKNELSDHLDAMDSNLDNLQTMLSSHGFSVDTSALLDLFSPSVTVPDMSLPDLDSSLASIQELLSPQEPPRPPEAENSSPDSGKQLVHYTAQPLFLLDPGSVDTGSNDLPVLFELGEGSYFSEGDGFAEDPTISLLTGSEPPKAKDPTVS
Sequence of ETV5 (P41161 whole entry): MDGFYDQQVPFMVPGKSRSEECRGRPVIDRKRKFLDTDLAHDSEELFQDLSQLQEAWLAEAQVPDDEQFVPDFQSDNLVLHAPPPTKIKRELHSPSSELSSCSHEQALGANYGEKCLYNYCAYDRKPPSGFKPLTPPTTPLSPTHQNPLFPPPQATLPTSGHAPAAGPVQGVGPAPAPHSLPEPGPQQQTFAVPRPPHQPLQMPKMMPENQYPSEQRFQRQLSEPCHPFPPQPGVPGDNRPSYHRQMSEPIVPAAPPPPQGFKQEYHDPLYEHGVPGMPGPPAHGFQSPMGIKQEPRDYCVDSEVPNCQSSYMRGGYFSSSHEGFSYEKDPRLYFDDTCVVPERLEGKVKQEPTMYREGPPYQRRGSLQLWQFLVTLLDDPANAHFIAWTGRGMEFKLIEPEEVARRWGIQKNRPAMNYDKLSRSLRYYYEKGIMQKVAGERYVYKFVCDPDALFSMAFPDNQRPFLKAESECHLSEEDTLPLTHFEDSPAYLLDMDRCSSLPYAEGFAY
Sequence of ETV1 (P50549 whole entry): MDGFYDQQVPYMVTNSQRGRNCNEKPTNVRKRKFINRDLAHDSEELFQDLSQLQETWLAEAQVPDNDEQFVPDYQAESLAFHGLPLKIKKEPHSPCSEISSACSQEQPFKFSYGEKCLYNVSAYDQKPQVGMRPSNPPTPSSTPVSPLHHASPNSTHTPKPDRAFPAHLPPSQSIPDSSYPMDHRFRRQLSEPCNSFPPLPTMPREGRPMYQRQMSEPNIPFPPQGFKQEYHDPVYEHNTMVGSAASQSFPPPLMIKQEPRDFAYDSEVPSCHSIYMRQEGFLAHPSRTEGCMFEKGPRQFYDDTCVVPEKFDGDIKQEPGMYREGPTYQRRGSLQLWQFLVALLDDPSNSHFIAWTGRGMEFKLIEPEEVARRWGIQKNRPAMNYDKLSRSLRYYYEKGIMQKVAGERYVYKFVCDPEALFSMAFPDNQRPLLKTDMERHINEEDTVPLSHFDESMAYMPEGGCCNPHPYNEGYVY

Consider AAGTCC, for which the binding signal with FEV is 1.34 fold enrichment (6-mer frequency, TF over GST control); in the assay with ETV5 it was 1.28 fold enrichment (6-mer frequency, TF over GST control); with HSF1, 1.08 fold enrichment (6-mer frequency, TF over GST control); with SPIC, 1.3 fold enrichment (6-mer frequency, TF over GST control); in the assay with ELF4 it was 1.19 fold enrichment (6-mer frequency, TF over GST control); in the assay with ELK4, 1.25 fold enrichment (6-mer frequency, TF over GST control). The binding signal with ETV2 is 1.19 fold enrichment (6-mer frequency, TF over GST control); with ELF3, 1.3 fold enrichment (6-mer frequency, TF over GST control); with CRX, 1.19 fold enrichment (6-mer frequency, TF over GST control); with ETV1, 1.26 fold enrichment (6-mer frequency, TF over GST control); with ERF it was 1.08 fold enrichment (6-mer frequency, TF over GST control); in the assay with ETV3L, 1.21 fold enrichment (6-mer frequency, TF over GST control). For the same sequence, the binding signal is 1.27 fold enrichment (6-mer frequency, TF over GST control) with ETS2; 1.4 fold enrichment (6-mer frequency, TF over GST control) in the assay with SPDEF; 1.23 fold enrichment (6-mer frequency, TF over GST control) with ETV7; 1.34 fold enrichment (6-mer frequency, TF over GST control) in the assay with ELF5; 1.37 fold enrichment (6-mer frequency, TF over GST control) with ETV3; 1.2 fold enrichment (6-mer frequency, TF over GST control) with ETV6.
